Assay outcomes (PubChem BioAssay)
TIM10 inh – growth inhibitors of TIM10 yeast strain; actives 1.4% (n = 330,000); inhibition, % at 10 µM; S. cerevisiae TIM10 strain growth, BacTiter-Glo luminescence, 24 h;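 active = inhibition of 40% or more at the single tested concentration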;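 also: wild-type TIM10 isogenic control strain grown at permissive 25 °C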
NALP1 inh – NALP1 inhibition | S. cerevisiae NALP1/ASC/caspase-1 growth, X-gal OD620, 72 h | inhibition, % at 10 µM | actives 0.61% (n = 280,000) | AID 2071; in the data active = inhibition mostly above about 24%, no sharp cut-off; inactive = mostly below about 32%
SKKanGAS inh – blocks kanamycin growth of S. pyogenes SKKanGAS strain. BacTiter-Glo, 6 h. inhibition, % at 7.5 µM. actives 1.3% (n = 300,000). AID 1662;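 active = mean replicate score, as percent of positive control median, at least 50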;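 also: strain carries kanamycin resistance gene driven by streptokinase promoter and grows in 40 µg/ml kanamycin; loss of luminescence reflects streptokinase promoter inhibition or plain growth inhibition; 0% = median of DMSO wells and 100% = positive control at its reference dose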
tim23-1 inh – inhibits growth of tim23-1 mutant yeast; S. cerevisiae tim23-1 growth, BacTiter-Glo luminescence, 24 h; inhibition, % at 20 µM; actives 1.3% (n = 330,000);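 active = growth inhibition of the mutant yeast at or above 50%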;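 also: temperature-sensitive mutant grown at 25 °C; plate controls were DMSO-treated mutant yeast for no effect and medium wells lacking yeast for full effect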
tim10-1 inh – tim10-1 yeast growth inhibition | S. cerevisiae tim10-1 ts strain growth, BacTiter-Glo, 24 h | inhibition, % at 20 µM | actives 2.2% (n = 330,000);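 active = inhibition of at least 40%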;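 also: mutant grown at 25 °C; 0% = DMSO wells with yeast and 100% = wells holding no yeast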
NALP3 yeast inh – NALP3 inhibition in yeast | actives 0.39% (n = 330,000) | inhibition, % at 10 µM | AID 2825 | Yeast reconstituted NLRP3/ASC/caspase-1, beta-gal luminescence, 24 h;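 active = inhibition of 50% or more; inactive = inhibition below 50%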;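 also: plate controls were induced DMSO wells for no effect and uninduced yeast grown without galactose for full effect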
NALP3 confirm – NALP3 inhibition confirmation in yeast; yeast expressing human NALP3, luminescence; inhibition, % at 10 µM; shares compounds with NALP3 yeast inh; actives 81% (n = 1,300); in the data active = inhibition above about 48%
Casp1-ASC yeast – counter-screen for NALP3 inhibitors: yeast caspase-1-ASC | shares compounds with NALP3 yeast inh | yeast expressing Caspase-1-ASC, luminescence counter screen | inhibition, % at 10 µM | actives 66% (n = 1,000) | AID 488784
NALP3 yeast rt – yeast NALP3 inhibition, confirmed on retest. shares compounds with NALP3 yeast inh. yeast expressing human NALP3, luminescence read-out. inhibition, % at 10 µM. actives 53% (n = 1,000)
tim10-1 conf – tim10-1 yeast growth inhibition, confirmed. shares compounds with tim10-1 inh. S. cerevisiae tim10-1 ts strain growth, BacTiter-Glo, 24 h. inhibition, % at 20 µM. actives 56% (n = 7,400). AID 463213;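 active = inhibition of yeast growth at or above a set limit in either of two repeat tests at 20 µM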;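 also: tim10-1 mutant grown at permissive 25 °C to find synthetic lethal compounds; 0% = DMSO yeast wells and 100% = medium wells without yeast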
TIM10 conf – TIM10 yeast growth inhibition, confirmed; shares compounds with TIM10 inh; S. cerevisiae tim10 strain growth, BacTiter-Glo luminescence, 24 h; inhibition, % at 10 µM; actives 63% (n = 4,600); AID 463215;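 active = inhibition of yeast growth at or above a set limit in either of two replicates at 10 µM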;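 also: this counterscreen used the strain with wild-type TIM10; 0% = yeast with DMSO and 100% = medium wells lacking yeast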
tim23-1 confirm – tim23-1 yeast growth inhibition, confirmed | shares compounds with tim23-1 inh | inhibition, % at 20 µM | AID 463218 | actives 83% (n = 4,400) | S. cerevisiae tim23-1 growth, BacTiter-Glo luminescence, 24 h;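 active = inhibition above about 39% in either of two replicate wells at 20 µM, limit read from the data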;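 also: temperature-sensitive tim23-1 mutant grown at 25 °C; 0% = DMSO wells with yeast and 100% = medium wells without yeast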
The depositor's hits bear a star; . = not tested or not shown; + = active, no number. The list is not random: actives were taken first. Their share in the collection is about 4.9%. Rule as the data show it, unless noted: active = inhibition above about 50%; inactive = the rest.

SMILES	TIM10 inh	NALP1 inh	SKKanGAS inh	tim23-1 inh	tim10-1 inh	NALP3 yeast inh	NALP3 confirm	Casp1-ASC yeast	NALP3 yeast rt	TIM10 conf	others
CN(C)C(=O)C(=O)c1c(-c2ccccc2)cc2ccccn12	17	37	5	19	22	18	.	.	.	.
O=C(Nc1ccc2c(c1)OCCO2)c1cccc(Br)c1	31	12	-2	56*	-2	52*	73*	50*	51*	.	tim23-1 confirm=58*
Cc1nc(Nc2nc(CSc3nc4ccccc4[nH]3)cc(=O)[nH]2)nc2ccccc12	4	15	12	17	4	10	.	.	.	.
COc1ccc(C)cc1NC(=O)CNc1ccccc1CN(C)C1CCCCC1	-7	6	-1	14	16	11	.	.	.	.
CCOC(=O)C1CCCN(S(=O)(=O)c2ccc3c(c2)CC(C)N3C(=O)C2CC2)C1 (stereo unspecified)	27	10	-10	27	27	8	.	.	.	.
CCCNC(=O)c1nnsc1S(=O)(=O)c1ccc(Cl)cc1	76*	104*	.	64*	75*	39	.	.	.	70*	tim10-1 conf=66*;tim23-1 confirm=63*
COc1ccccc1NC(=O)c1ccc(NC(=O)COC(=O)c2cccnc2Cl)cc1	0	.	.	4	-8	27	.	.	.	.
CCOC(=O)C1CCN(C(=O)c2ccc(CNS(=O)(=O)c3ccc(OC)cc3)cc2)CC1	-7	3	-18	8	3	5	.	.	.	.
CCC1CCCCN1C(=O)Cn1nc([N+](=O)[O-])c(Cl)c1C (stereo unspecified)	2	-2	-2	16	0	8	.	.	.	.
N#C/C(C(N)=O)=c1/ccc2c(c1)N1C3=C(CCCC3)CC3CCCCC31N=2 (stereo unspecified)	19	7	11	63*	26	57*	14	.	.	.	tim23-1 confirm=52*
CCc1cccc(C)c1NC(=O)CCNC(=O)c1cccc(C)c1	-1	12	-1	18	1	22	.	.	.	.
Cc1cc(C)cc(C(=O)NN2CCN(C)CC2)c1	-11	5	2	-3	-5	9	.	.	.	.
Cc1nn(CC(=O)NC2CCS(=O)(=O)C2)c(C)c1[N+](=O)[O-] (stereo unspecified)	-13	.	.	-7	-14	-5	.	.	.	.
CCOC(=O)c1c(NS(=O)(=O)Cc2ccccc2)sc2c1CCCC2	21	8	1	38	30	13	.	.	.	.
NS(=O)(=O)c1ccc(Nc2c([N+](=O)[O-])cncc2[N+](=O)[O-])cc1	-3	-3	6	0	-3	19	.	.	.	.
Cc1noc(C)c1C(=O)Nc1nc2ccc(Cl)cc2s1	32	8	1	62*	50*	58*	72*	71*	58*	.	tim10-1 conf=32*;tim23-1 confirm=47*
O=c1[nH]oc2cc(Cl)ccc12	-6	16	-5	2	-2	-8	.	.	.	.
CC1Oc2ccccc2N(Cc2ccccc2Cl)C1=O (stereo unspecified)	-7	6	-1	-1	24	-144	6	.	.	.
C#CCOc1ccc2c3c(c(=O)oc2c1)CCCC3	0	24	4	57*	39	59*	62*	60*	35	.	tim23-1 confirm=50*
COc1cccc(F)c1C(C[N+](=O)[O-])c1c(N)n(C)c(=O)n(C)c1=O (stereo unspecified)	46*	+	-5	82*	54*	64*	44	56*	33	52*	tim10-1 conf=60*;tim23-1 confirm=82*
Cc1ccc(-c2nc(CNC(=O)c3cc(C)on3)cs2)cc1	-8	20	-12	53*	-11	66*	75*	68*	54*	.	tim23-1 confirm=41*
COc1cccc(C(=O)Nc2ccccc2)c1	44*	4	-6	50*	25	51*	80*	48	39	27	tim23-1 confirm=58*
CN(CC(=O)Nc1c(Cl)cccc1Cl)C(=O)Cn1[nH]c(=O)c2ccccc2c1=O	6	.	.	-7	-7	5	.	.	.	.
CCCCCCCCCn1c2c(c(=N)c3c1CCC3)CCCC2	51*	29	3	80*	52*	68*	85*	54*	70*	46*	tim10-1 conf=56*;tim23-1 confirm=83*
CC(C)N(C(=O)[C@H]1C[C@H](CC(=O)NCCN2CCOCC2)C(=O)N2CCc3c([nH]c4cc(CCC(=O)N(C)C)ccc34)[C@]12C)C(C)C	-6	.	.	35	18	.	.	.	.	.
SMILES	TIM10 inh	NALP1 inh	SKKanGAS inh	tim23-1 inh	tim10-1 inh	NALP3 yeast inh	NALP3 confirm	Casp1-ASC yeast	NALP3 yeast rt	TIM10 conf	others
CC(C)Oc1ccc(C(=O)/C=C2/C(=O)Nc3ccccc32)cc1	76*	-47	12	88*	69*	65*	76*	86*	64*	69*	tim10-1 conf=76*;tim23-1 confirm=85*
Cc1nc2cc(C(=O)NCc3ccc4c(c3)OCO4)ccc2n1-c1ccc(Br)cc1	15	45	3	52*	47*	-2	.	.	.	.	tim10-1 conf=39*;tim23-1 confirm=48*
CCOC(=O)Cc1csc(NC(=O)c2cccs2)n1	4	21	5	16	-7	28	.	.	.	.
COC(=O)c1ccc2c(c1O)C(=O)c1ccccc1C2=O	91*	26	70*	77*	80*	54*	61*	61*	52*	91*	tim10-1 conf=75*;tim23-1 confirm=82*
CN1/C(=C\C(=O)c2cccs2)Sc2ccccc21	63*	-4	3	59*	38	62*	21	.	.	60*	tim23-1 confirm=80*
O=C(NC1CC1)c1ccc(-c2nc3ccccc3s2)s1	53*	-5	7	59*	10	60*	55*	52*	48	51*	tim23-1 confirm=68*
CCCCCCCCn1c2c(c(=N)c3ccccc31)CCC2	25	6	3	66*	60*	58*	73*	22	62*	.	tim10-1 conf=51*;tim23-1 confirm=63*
Cc1cc(O)cc2c(=O)c3ccccc3sc12	60*	7	-5	21	36	79*	92*	54*	63*	55*
O=[N+]([O-])c1ccc(O)c2ncccc12	-1	158*	44	62*	20	83*	92*	99*	98*	.	tim23-1 confirm=35
O=[N+]([O-])c1ccc(NC(=S)NCCc2ccc(Cl)cc2)cc1	72*	24	98*	65*	65*	69*	68*	93*	94*	85*	tim10-1 conf=73*;tim23-1 confirm=68*
COc1ccc(C(=O)Nc2nc3ccccc3[nH]2)cc1	24	6	22	60*	-38	51*	81*	60*	48	.	tim23-1 confirm=61*
